Assay results reported in PubChem BioAssay (NCATS).
Records with an inconclusive call do not appear. Entries that show only a call come without a potency. Active and inactive are the calls of the source. Calls come from the whole dose curve; as a rule, active = well fitted inhibition curve with a large enough effect; inconclusive = small, poorly fitted or top-dose-only effect; inactive = no such curve, though single readings can be large or run the other way.

What follows are compounds tested on Zika virus NS2B-NS3 protease (linked construct) (assay: Primary screen NINDS Rhodamine qHTS for Zika virus inhibitors (AID 1347160; note: nearly all actives have a fitted effect of over 55% in size)). Conditions: purified NS2B-NS3 protease, Rhodamine110 substrate fluorescence; series mostly up to 57.1 µM.
Text: Avindra Nath, Ph.D., National Institute of Neurological Disorders and Stroke (NINDS), Bethesda, MD
Radhakrishnan Padmanabhan, Ph.D., Georgetown University (GU), Washington D.C.
Zika Virus causes congenital defects, including microcephaly and is associated with Guillain-Barre syndrome, eningoencephalitis and myelitis in infected adult. […] Using a target-based approach, we hope to establish a screening paradigm to uncover novel, cell-active NS2B-NS3 protease (Zika Virus) specific inhibitors from NCATS' collection of small molecules using qHTS.
Four assay panel was created to identify potential Zika Virus inhibitors. Namely, (1) GU unlinked NS2B-NS3 AMC tagged protease qHTS, (2) GU unlinked NS2B-NS3 Rhodamine tagged protease qHTS, (3) NINDS linked NS2B-NS3 AMC tagged protease qHTS, (4) NINDS linked NS2B-NS3 Rhodamine tagged protease qHTS. Active compounds were re-acquired and re-screened to confirm inhibition. Inhibitors were further screened against various confirmatory and counterscreens in dose response format.
Early Translation Branch (ETB)
National Center for Advancing Translational Sciences (NCATS), Rockville, MD
National Institute of Health (NIH), Bethesda, Maryland
For the linked assay, Nath lab (NINDS) provided the purified linked NS2B-NS3 protease which is consists of hydrophilic domain of NS2B linked to the NS3 protease domain by a flexible (-[…]-) linker. Control compound aprotinin is obtained from Thermo Scientific (#78432; Waltham, Massachusetts). Rhodamine110 substrate ([N-Cbz]-Nle-Lys-Arg-Arg-Rhod110-Arg-Arg-Lys-Nle-[N-Cbz]) was purchased from either Genscript or Bachem.
1536-well Protease (Rhodamine110 Substrate) Assay:
Briefly, 3 microL of enzyme (25 nM final concentration), in assay buffer (10 mM Tris-HCl pH 8.0 with 0.01% Tween 20) were dispensed into a 1,536-well solid-bottom black plate (Greiner Bio One, Monroe, NC). Twenty-three nL of compounds (final concentration range 7.28 nM to 114 microM) or control Aprotinin (final concentration range 3.47 nM to 114 microM) were transferred via Wako Pin-tool (Wako Automation, Richmond, VA). Samples were incubated (room temperature, protected from light) for 15 minutes followed by a 1 microL Rhodamine110 substrate addition (1.5 microM final concentration). Plates were then immediately read on a ViewLux High-throughput CCD imager (PerkinElmer, Waltham, MA) equipped with FITC fluorescence optics (480(20) nm excitation, 540(25) nm emission), then incubated (room temperature, protected from light) for 15 minutes (~15% conversion). The change in fluorescence intensity over the 15-minute reaction period was normalized against no-inhibitor and no-enzyme controls and the resulting percent inhibition data were fitted to a 4-parameter Hill equation. Aprotinin was used as intraplate control.

Question: With `COc1cc(/C=C/C(=O)NCCn2c(C(F)(F)F)cc3ccccc32)cc(OC)c1OC` as the compound, how does the Potency read?
Answer: Its Potency is “inactive”.

Question: With `O=C(c1c(F)ccc(NS(=O)(=O)N2CC[C@@H](F)C2)c1F)c1c[nH]c2ncc(-c3cnc(C4CC4)nc3)cc12` as the compound, how does the Potency read?
Answer: Its Potency is “inactive”.

Question: For `CC(C)(Cc1nc(-c2ccc(O)cn2)no1)C(=O)NC1=C(C(=O)O)CCCC1`, which Potency is on record?
Answer: The Potency was “inactive”.

Question: Which Potency does the source give for `C=C1/C(=C/C=C2\CCC[C@]3(C)[C@@H]([C@@H](C)OCCC(O)(CC)CC)CC[C@@H]23)C[C@@H](O)C[C@@H]1O` here?
Answer: The Potency was “inactive”.

Question: With `C=C1C(=O)O[C@H]2CC(=C)[C@H]3CC[C@@](C)(O)[C@@H]3CC12` (stereo not given in full) as the compound, how does the Potency read?
Answer: The Potency was “inactive”.

Question: For `O=C(Nc1cccc([N+](=O)[O-])c1)c1cccc(S(=O)(=O)N2CCCCCC2)c1`, which Potency is on record?
Answer: The Potency was “inactive”.

Question: For `O=C(NCC1(N2CCN(c3ccccc3)CC2)CCOCC1)c1cccnc1Sc1ccccc1`, which Potency is on record?
Answer: Its Potency is “inactive”.

Question: `CN(C)c1ccnc2sc3c(=O)n(N4CCCCCC4)cnc3c12` was tested. Which Potency did it give?
Answer: The Potency was “inactive”.

Question: Which Potency does the source give for `C/C(=C/C=C\C=C\Cc1cnco1)[C@@H](O)C(C)(C)C(N)=O` here?
Answer: The Potency was “inactive”.

Question: Which Potency does the source give for `CC1(C)CC[C@]2(C(=O)O)[C@H](O)C[C@]3(C)C(=CCC4[C@@]5(C)CC[C@H](O[C@@H]6O[C@H](CO[C@@H]7OC[C@H](O)[C@H](O)[C@H]7O[C@@H]7OC[C@H](O)[C@H](O)[C@H]7O)[C@@H](O)[C@H](O)[C@H]6O)C(C)(C)C5CC[C@]43C)[C@@H]2C1` (stereo not given in full) here?
Answer: The Potency was “inactive”.

Question: Which Potency does the source give for `C=C1C(=O)O[C@@H]2[C@H]1CCC(C)=C(CCC(=O)O)[C@@]2(C)O` here?
Answer: Its Potency is “inactive”.

Question: With `CC(=O)O[C@H]1CC(C)(C)CC2[C@]13CO[C@@]21CCC2[C@@]4(C)CC[C@H](O[C@@H]5OC[C@H](O[C@@H]6O[C@H](CO)[C@@H](O)[C@H](O)[C@H]6O[C@@H]6OC[C@@H](O)[C@H](O)[C@H]6O)[C@H](O)[C@H]5O[C@@H]5O[C@H](CO)[C@@H](O)[C@H](O)[C@H]5O)[C@@](C)(CO)C4CC[C@@]2(C)[C@]1(C)C[C@H]3O` (stereo not given in full) as the compound, how does the Potency read?
Answer: Its Potency is “inactive”.

Question: `CN(C)Cc1ccc(-c2cnn3c(-c4cccc(NC(=O)c5cccc(C(F)(F)F)c5)c4)ccnc23)cc1` was tested. Which Potency did it give?
Answer: The Potency was “inactive”.

Question: For `O=c1[nH]c2ccccc2n1CCN1CCN(c2cccc(C(F)(F)F)c2)CC1`, which Potency is on record?
Answer: The Potency was “inactive”.

Question: `CCC(CC)C(=O)OC12C(OC(=O)C(C)C)C(C)C3(O)C(C=C(CO)CC4(O)C(=O)C(C)=CC43)C1C2(C)C` (stereo not given) was tested. Which Potency did it give?
Answer: The Potency was “inactive”.

Question: `Cc1ccc(CNc2ncnc3ccc(-c4ccc(CO)o4)cc23)o1` was tested. Which Potency did it give?
Answer: The Potency was “inactive”.

Question: With `CC(=O)O[C@@]12CO[C@@H]1C[C@H](O)[C@@]1(C)C(=O)[C@H](O)C3=C(C)[C@@H](OC(=O)[C@H](O)[C@@H](NC(=O)OC(C)(C)C)c4ccccc4)C[C@@](O)([C@@H](OC(=O)c4ccccc4)C12)C3(C)C` (stereo not given in full) as the compound, how does the Potency read?
Answer: The Potency was “inactive”.

Question: Which Potency does the source give for `C=CC(=O)Nc1cccc(Nc2nc(Nc3ccc(OCCOC)cc3)ncc2F)c1` here?
Answer: The Potency was “inactive”.

Question: How did the Potency turn out when `Cc1ccc(NC(=O)C(C)C)cc1C1CCN(Cc2ccc(Oc3ccc(F)c(F)c3)cc2)CC1` was run?
Answer: The Potency was “inactive”.

Question: How did the Potency turn out when `Cc1cc(C)c(S(=O)(=O)n2cc(C)cc2C)c(C)c1` was run?
Answer: The Potency was “inactive”.

Question: `O=C(Nc1ccc2[nH]c(=O)oc2c1)C(=O)N1CCC(Cc2ccc(F)cc2)CC1` was tested. Which Potency did it give?
Answer: Its Potency is “inactive”.

Question: Which Potency does the source give for `CC(=O)O[C@H]1CC2C(COC(=O)CC(C)C)=CO[C@@H](OC(=O)CC(C)C)C2[C@]12CO2` (stereo not given in full) here?
Answer: Its Potency is “inactive”.

Question: `CC1(C)CCCC2(C)C1C(OC(=O)/C=C/C=C/C=O)C=C1COC(=O)C12O` (stereo not given) was tested. Which Potency did it give?
Answer: The Potency was “inactive”.

Question: Which Potency does the source give for `C=C[C@]1(C)C[C@H](O)[C@H]2C(=C)C(=O)O[C@@H]2[C@H]1C(=C)CO` here?
Answer: Its Potency is “inactive”.

Question: Which Potency does the source give for `N#Cc1ccc2ncnc(NCCc3ccccc3)c2c1` here?
Answer: Its Potency is “inactive”.

Question: `C=C1C(=O)O[C@@H]2C[C@H](C)C3=CC(=O)[C@H](O)[C@@]3(C)C[C@H]12` was tested. Which Potency did it give?
Answer: Its Potency is “inactive”.

Question: How did the Potency turn out when `COc1cc(CCO)ccc1O[C@@H]1O[C@H](CO)[C@@H](O)[C@H](O)[C@H]1O` was run?
Answer: The Potency was “inactive”.

Question: `C/C=C(\C)C(=O)O[C@@H]1[C@@H](C)[C@]2(O)[C@@H]3C=C(C)C(=O)[C@H]3CC(CO)=C[C@H]2C2C(C)(C)[C@@]21OC(=O)C(C)CC` (stereo not given in full) was tested. Which Potency did it give?
Answer: The Potency was “inactive”.

Question: `CNCCN1CCC(c2cc(CN(C)C(=O)c3cccc(Oc4ccccc4)c3)ccn2)CC1` was tested. Which Potency did it give?
Answer: Its Potency is “inactive”.

Question: For `CCC(CC)(NC(=O)C(C)C)C(=O)N[C@@H](CCCN=C(N)N)C(=O)NC1(C(=O)NC(c2ccc(F)cc2)c2ccc(F)cc2)CCCC1`, which Potency is on record?
Answer: Its Potency is “inactive”.

Question: How did the Potency turn out when `C=C1CCCC2(C)CCC(C(C)(C)OC3OC(C)C(O)C(O)C3OC(=O)/C(C)=C\C)CC12` (stereo not given) was run?
Answer: The Potency was “inactive”.

Question: Which Potency does the source give for `Cc1cc(NC(=O)c2cccc(NC(=O)/C=C/CN(C)C)c2)ccc1Nc1nccc(-c2cccnc2)n1` here?
Answer: The Potency was “inactive”.

Question: With `CCC(C)C(=O)OC12C(OC(C)=O)C(C)C3(O)C(C=C(CO)CC4(O)C(=O)C(C)=CC43)C1C2(C)C` (stereo not given) as the compound, how does the Potency read?
Answer: Its Potency is “inactive”.

Question: For `C=C1CC2OC(=O)C(=C)C2C(O)/C=C(\C)CCC1O` (stereo not given), which Potency is on record?
Answer: Its Potency is “inactive”.

Question: How did the Potency turn out when `CC(=O)C1(C)CCC2C3C=C(C)C4=CC(=O)CCC4(C)C3CCC21C` (stereo not given) was run?
Answer: Its Potency is “inactive”.

Question: With `CC(CCC1(O)OC2CC3C4CC=C5C[C@@H](O[C@@H]6O[C@H](CO)[C@@H](O[C@@H]7O[C@@H](C)[C@H](O)[C@@H](O)[C@H]7O)[C@H](O)[C@H]6O[C@@H]6O[C@@H](C)[C@H](O)[C@@H](O)[C@H]6O)CC[C@]5(C)C4CC[C@]3(C)[C@@]2(O)[C@@H]1C)CO[C@@H]1O[C@H](CO)[C@@H](O)[C@H](O)[C@H]1O` (stereo not given in full) as the compound, how does the Potency read?
Answer: Its Potency is “inactive”.

Question: For `O=C1Nc2nc(-c3c(O)cccc3OCC3CC3)cc([C@@H]3CCCNC3)c2CO1`, which Potency is on record?
Answer: The Potency was “inactive”.

Question: Which Potency does the source give for `COc1cc2ncnc(Nc3ccc(O)c(Br)c3)c2cc1OC` here?
Answer: Its Potency is “inactive”.

Question: For `CC1(C)CC[C@]23CO[C@@]4(CCC5[C@@]6(C)CC[C@H](O[C@@H]7OC[C@H](O[C@@H]8O[C@H](CO)[C@@H](O)[C@H](O)[C@H]8O[C@@H]8OC[C@@H](O)[C@H](O)[C@H]8O)[C@H](O)[C@H]7O[C@@H]7O[C@H](CO)[C@@H](O)[C@H](O)[C@H]7O)[C@@](C)(CO)C6CC[C@@]5(C)[C@]4(C)C[C@H]2O)[C@@H]3C1` (stereo not given in full), which Potency is on record?
Answer: The Potency was “inactive”.

Question: `CN(C)CC#CCCC(=O)C(O)(c1ccccc1)C1CCC1` (stereo not given) was tested. Which Potency did it give?
Answer: The Potency was “inactive”.
